The record followed here is PubChem BioAssay (NCI).

The panel holds about 83,000 compounds, 20% with a hit somewhere; the sample as a whole holds those more often.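 Compound tested at a single concentration for 48 hours in 96-well plates; a percent growth value below 10 was scored as active.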 A number with no mark means an inactive call. Calls of active or inactive are those of the source.

The subject of one test is SK-MEL-2 melanoma. Kind of test: NCI-60 one-dose screen, 48 h (100 = growth as untreated, 0 = no growth, -100 = all killed). To be noted: 10 µM unless noted.
With `COc1cnc2c(c1)C(=O)c1c-2n(CCCN2CCNCC2)c(=O)c2cc(Cl)ccc12`, the growth is 43.9%.
The same measure, in the same setting: under `c1coc(CNc2c3ccccc3nc3ccccc23)c1` stands 101%.
Still for that read-out and setting: to `Cn1cnc([N+](=O)[O-])c1S(=O)(=O)Oc1ccccc1` belongs 98.2%; to `O=c1c2cc(Br)cc(Br)c2nc(-c2ccc(Cl)cc2)n1/N=C\c1ccccc1F`, 78.4%; to `CC1=CC(=O)OC1C/C=C(\C)CCC1[C@@]2(C)CCC[C@@](C)(C(=O)O)C2CC[C@@]1(C)O` (stereo partly specified), 16.5%.
With `Cn1cnc([N+](=O)[O-])c1S(=O)(=O)Oc1cccc2ccccc12`, the growth is 85%.
On the same count and under the same terms, to `COc1ccccc1CNCCCN1C(=O)c2ccc3c4c(ccc(c24)C1=O)C(=O)N(CCCOCCCCOCCCN)C3=O` belongs -42.7% (active).
For `COc1cc(NCC(O)CN(CC(C)C)CC(C)C)c2ncccc2c1` (stereo unspecified), the growth is 100%.
The same measure, in the same setting: under `CC(C)(CCc1ccccn1)C(=O)CCCc1ccccn1` stands 98.7%; under `COc1cccc(-c2nc3sccn3c2-c2ccnc(NCCN3CCCN(C)S3(=O)=O)n2)c1`, 97.1%.
With `Cc1ccc(NC(=O)c2sc3nc4c(cc3c2N)C(=O)CCC4)cc1Cl`, the growth was 112%.
The same measure, in the same setting: to `COc1ccc(NC(=O)c2sc3c(=O)[nH]c(C(F)(F)F)nc3c2C)cc1` belongs 91.5%.
Turning to `CCC1=CC2CN(C1)Cc1c([nH]c3ccccc13)[C@@](C(=O)OC)(c1cc3c(cc1OC)N(C)[C@H]1[C@@](O)(C(=O)OC)[C@H](OC(C)=O)[C@]4(CC)C=CCN5CC[C@]31[C@@H]54)C2` (stereo partly specified), the growth is 5.95% (active).
As to `CN1C2CCC1/C(=C\c1ccc(Cl)cc1)C(=O)/C2=C/c1ccc(Cl)cc1`, the growth is 56.7%.
On the same count and under the same terms, to `CC(C)[C@@]12C[C@@H](OC(=O)[C@H]3CO3)[C@@](C)(O1)[C@@H]1CC[C@@H](C)[C@H]1[C@@H]2OC(=O)/C=C/c1ccccc1` belongs 82.4%.
On the same count and under the same terms, to `OCCN(CCO)c1ccc2ccccc2c1` belongs 87.3%; to `O=C(NCCN1CCCC1)n1cc(-c2ccncc2)c(-c2cc(O)cc(Cl)c2)n1`, 90.8%.
Still for that read-out and setting: under `CC1=C(/C=C/C(C)=C/C=C(C(=O)O)\C(C)=C\C(=O)O)C(C)(C)CCC1` stands 94.7%.
As to `O=C1/C=C/[C@@H](O)[C@@H]2C[C@@H](O)C[C@H]2/C=C/CCC[C@H]([C@@H](O)CO)O1`, the growth is 98.4%.
On to `O=C1C(Cl)=C(Nc2cccc3ccccc23)C(=O)c2ccccc21`, for which the growth was 79.1%.
Still for that read-out and setting: to `Cc1ccc2c(C)c3c(ccc4ccccc43)c[n+]2c1` belongs 98.4%.
For the compound `Nc1c(C(=O)C[C@@H](N)CO)ccc2c1C(=O)CCO2`, the growth was 46.8%.
Still for that read-out and setting: under `COc1ccc2c(c1)sc1nc(-c3ccccc3)c(-c3cccc4ccccc34)n12` stands 27.5%.
The same measure, in the same setting: to `CCOc1cc(/C=N\NC(=O)C[N+](C)(C)C)ccc1O` belongs 115%; to `C=C1C(=O)O[C@H]2[C@H]1CC/C(COC(=O)NCc1cn(C)c3ccccc13)=C\CC[C@@]1(C)O[C@@H]21`, -2.82% (active).
On the same count and under the same terms, under `CCCCCCCC/C=C/CCCCCCCC1=NC(C)(C)CN1C(C)C` stands -63.9% (active); under `Clc1ccc(-c2nc(-c3cccs3)no2)cc1`, 103%.
With `C=CCOC(=O)C1=C(C)NC2=C(C(=O)CC(C)(C)C2)C1c1ccc(OC)cc1` (stereo unspecified), the growth was 95%.
Take `COc1ccc(/C=C(\C#N)c2cc(OC)c(OC)c(OC)c2)cc1`: the growth is 64.7%.
The same measure, in the same setting: under `CCOC(=O)C#Cc1c(C(=O)OCC)nnn1[C@@H]1O[C@H](COC(C)=O)[C@@H](OC(C)=O)[C@H]1OC(C)=O` stands 95.8%; under `CCOC(=O)c1ccc(NC(=O)CSC(N)=O)cc1`, 98.6%.
In the case of `COc1cc(-c2nc(-c3ccc(-c4nc5ccc(F)cc5[nH]4)cc3)no2)cc(OC)c1OC`, the growth was 55.6%.
With `Nc1ccc(C2=NNC(=O)Cc3cc4c(cc32)OCCO4)cc1Cl`, the growth is 36.8%.
The same measure, in the same setting: under `COc1cc(/C=C2\CN(C(=O)OC(C)(C)C)C/C(=C\c3ccc(O)c(OC)c3)C2=O)ccc1O` stands 86.2%; under `CCN1C(=O)N(CC)C2C1N=C(SC)N2/N=C/C=C/c1ccccc1OC` (stereo unspecified), 26.5%.
For `N#CCCn1cnc2c(N)ncnc21`, the growth is 106%.
Still for that read-out and setting: to `COc1ccc(C2c3cccn3-c3ccccc3N2C(C)=O)cc1` (stereo unspecified) belongs 117%.
For the compound `COc1ccccc1/C=C/C(=O)CCC(=O)O`, the growth is 102%.

A further test has as its system EKVX NSCLC. The description is as above. To be noted: 10 µM unless noted.
As for `COc1cnc2c(c1)C(=O)c1c-2n(CCCN2CCNCC2)c(=O)c2cc(Cl)ccc12`, the growth is 29%.
Turning to `c1coc(CNc2c3ccccc3nc3ccccc23)c1`, the growth was 62.1%.
Same read-out and setting: to `Cn1cnc([N+](=O)[O-])c1S(=O)(=O)Oc1ccccc1` belongs 103%.
Still for that read-out and setting: to `O=c1c2cc(Br)cc(Br)c2nc(-c2ccc(Cl)cc2)n1/N=C\c1ccccc1F` belongs 63.7%.
`CC1=CC(=O)OC1C/C=C(\C)CCC1[C@@]2(C)CCC[C@@](C)(C(=O)O)C2CC[C@@]1(C)O` (stereo partly specified): the growth is 38.8%.
For the compound `Cn1cnc([N+](=O)[O-])c1S(=O)(=O)Oc1cccc2ccccc12`, the growth is 97.1%.
`COc1ccccc1CNCCCN1C(=O)c2ccc3c4c(ccc(c24)C1=O)C(=O)N(CCCOCCCCOCCCN)C3=O`: the growth is -83.3% (active).
With `COc1cc(NCC(O)CN(CC(C)C)CC(C)C)c2ncccc2c1` (stereo unspecified), the growth was 93.2%.
Consider `CC(C)(CCc1ccccn1)C(=O)CCCc1ccccn1`, for which the growth is 105%.
Take `COc1cccc(-c2nc3sccn3c2-c2ccnc(NCCN3CCCN(C)S3(=O)=O)n2)c1`: the growth is 103%.
On the same count and under the same terms, under `Cc1ccc(NC(=O)c2sc3nc4c(cc3c2N)C(=O)CCC4)cc1Cl` stands 86.2%; under `COc1ccc(NC(=O)c2sc3c(=O)[nH]c(C(F)(F)F)nc3c2C)cc1`, 83.8%; under `CCC1=CC2CN(C1)Cc1c([nH]c3ccccc13)[C@@](C(=O)OC)(c1cc3c(cc1OC)N(C)[C@H]1[C@@](O)(C(=O)OC)[C@H](OC(C)=O)[C@]4(CC)C=CCN5CC[C@]31[C@@H]54)C2` (stereo partly specified), 68.6%.
Same read-out and setting: to `CN1C2CCC1/C(=C\c1ccc(Cl)cc1)C(=O)/C2=C/c1ccc(Cl)cc1` belongs 84.4%; to `CC(C)[C@@]12C[C@@H](OC(=O)[C@H]3CO3)[C@@](C)(O1)[C@@H]1CC[C@@H](C)[C@H]1[C@@H]2OC(=O)/C=C/c1ccccc1`, 71.9%; to `OCCN(CCO)c1ccc2ccccc2c1`, 102%.
As for `O=C(NCCN1CCCC1)n1cc(-c2ccncc2)c(-c2cc(O)cc(Cl)c2)n1`, the growth was 119%.
Same read-out and setting: under `CC1=C(/C=C/C(C)=C/C=C(C(=O)O)\C(C)=C\C(=O)O)C(C)(C)CCC1` stands 124%.
Same read-out and setting: under `O=C1/C=C/[C@@H](O)[C@@H]2C[C@@H](O)C[C@H]2/C=C/CCC[C@H]([C@@H](O)CO)O1` stands 96.6%.
On the same count and under the same terms, to `O=C1C(Cl)=C(Nc2cccc3ccccc23)C(=O)c2ccccc21` belongs 74.4%; to `Cc1ccc2c(C)c3c(ccc4ccccc43)c[n+]2c1`, 44.1%.
For the compound `Nc1c(C(=O)C[C@@H](N)CO)ccc2c1C(=O)CCO2`, the growth was 97.8%.
Consider `COc1ccc2c(c1)sc1nc(-c3ccccc3)c(-c3cccc4ccccc34)n12`, for which the growth was 28.7%.
The same measure, in the same setting: under `CCOc1cc(/C=N\NC(=O)C[N+](C)(C)C)ccc1O` stands 98.7%; under `C=C1C(=O)O[C@H]2[C@H]1CC/C(COC(=O)NCc1cn(C)c3ccccc13)=C\CC[C@@]1(C)O[C@@H]21`, 29.6%; under `CCCCCCCC/C=C/CCCCCCCC1=NC(C)(C)CN1C(C)C`, 10.6%.
Still for that read-out and setting: under `Clc1ccc(-c2nc(-c3cccs3)no2)cc1` stands 85.4%.
In the case of `C=CCOC(=O)C1=C(C)NC2=C(C(=O)CC(C)(C)C2)C1c1ccc(OC)cc1` (stereo unspecified), the growth is 101%.
Same read-out and setting: under `COc1ccc(/C=C(\C#N)c2cc(OC)c(OC)c(OC)c2)cc1` stands 54.7%; under `CCOC(=O)C#Cc1c(C(=O)OCC)nnn1[C@@H]1O[C@H](COC(C)=O)[C@@H](OC(C)=O)[C@H]1OC(C)=O`, 103%; under `CCOC(=O)c1ccc(NC(=O)CSC(N)=O)cc1`, 128%.
Still for that read-out and setting: to `COc1cc(-c2nc(-c3ccc(-c4nc5ccc(F)cc5[nH]4)cc3)no2)cc(OC)c1OC` belongs 46.9%.
Same read-out and setting: under `Nc1ccc(C2=NNC(=O)Cc3cc4c(cc32)OCCO4)cc1Cl` stands 63.9%; under `COc1cc(/C=C2\CN(C(=O)OC(C)(C)C)C/C(=C\c3ccc(O)c(OC)c3)C2=O)ccc1O`, 92.8%.
Consider `CCN1C(=O)N(CC)C2C1N=C(SC)N2/N=C/C=C/c1ccccc1OC` (stereo unspecified), for which the growth is 23.4%.
Regarding `N#CCCn1cnc2c(N)ncnc21`, the growth is 104%.
Take `COc1ccc(C2c3cccn3-c3ccccc3N2C(C)=O)cc1` (stereo unspecified): the growth is 85.9%.
Turning to `COc1ccccc1/C=C/C(=O)CCC(=O)O`, the growth was 105%.
